Out of some 340,000 compounds screened, about 3,300 (0.97%) were called active.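 The calls were made as follows: active = inhibition above the mean over all tested compounds plus 3 SD (cut at about 30% in these data); inactive = the rest.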 The sample as a whole holds a higher share of actives than the screen did.
Target: Platelet-activating factor acetylhydrolase 2, cytoplasmic (Homo sapiens) (UniProt Q99487)
Assay: inhibition of cytoplasmic PAF acetylhydrolase 2 – biochemical, fluorescence polarization, human, primary screen (AID 492956);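 also: inhibitors block probe labeling of enzyme so polarization drops; 0% = enzyme with DMSO and 100% = wells lacking PAFAH2 protein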
Conditions: recombinant PAFAH2, FP-rhodamine activity probe, at 3.39 µM, active compounds read high

inhibition, inactive:
CCOc1ccc(NC(=O)c2ccc(NC(=O)COC(=O)c3ccc(NC(=O)CC#N)cc3)cc2)cc1 -53.2%, CC(CCc1ccccc1)NC(=O)COC(=O)c1ccc(F)cc1 (centres undefined) 28%, CN(C)S(=O)(=O)c1cccc(NC(=O)COC(=O)c2cc(=O)[nH]c(=O)[nH]2)c1 0.25%, CCN(CC)c1ccc(NC(=O)CCc2nnc3ccc(N4CCCCC4)nn23)c(C)c1 1.19%, COc1cc2c(cc1NC(=O)COC(=O)/C=C/c1ccccc1)oc1ccccc12 1.23%, Cc1sc(NC(=O)c2ccc3ncsc3c2)c(C(N)=O)c1C 1.28%, COc1ccccc1C(=O)NC(=S)NC12CC3CC(CC(C3)C1)C2 -0.29%, COc1cccc(C2=CC(=O)C[C@H](c3ccc(F)cc3)C2)c1OC -13.9%, Oc1ccc2ccc3cccc[n+]3c2c1 9.81%, Cc1cc(NC(=O)COc2ccc([N+](=O)[O-])cc2)no1 -0.25%, CCOc1ccccc1NS(=O)(=O)c1cc2c3c(c1)C(C)C(=O)N3CCC2 (centres undefined) 6.38%, Cc1cc(NC(=O)COC(=O)c2ccc(F)c(S(=O)(=O)N3CCOCC3)c2)no1 8.91%, COc1ccc(NC(=O)CCCC(=O)c2ccccc2)cc1 -4.3%, O=C(Nc1ccc(N2CCOCC2)cc1)c1ccc(-c2ccccc2[N+](=O)[O-])o1 -11.3%, Cc1nnsc1C(=O)NCc1c(F)cccc1Cl 2.19%, CC(C)CN(C(=O)CSc1ncnc2sccc12)C1CCS(=O)(=O)C1 (centres undefined) -0.68%, CCOc1ccc(/C=C/C(=O)OCC(=O)c2ccccc2OC)cc1OC 6.36%, Nc1c(C(=O)OCC(=O)Nc2ccc(OC(F)F)cc2)[nH]c(=O)[nH]c1=O 5.59%, CC(=O)Nc1ccc(NC(=O)COc2ccc(-c3ccccc3)cc2)cc1 -5.15%, CC(=O)Nc1cccc(C(=O)OCC(=O)NCc2cc(C)c(O)c(C)c2)c1 7.09%, Cc1cc(-c2nnc(SCC(=O)Nc3ccc(S(N)(=O)=O)cc3)n2N)n[nH]1 -4.23%, COc1ccc(CN2CC[C@H]3C=CC[C@@H](C(=O)N4CCOCC4)[C@H]3C2=O)cc1OC -0.91%, CCOC(=O)C1CCN(c2c(Nc3cc(C)cc(C)c3)c(=O)c2=O)CC1 7.85%, CC(=O)Nc1ccc(S(=O)(=O)NCC2CCC(C(=O)NCCc3ccccc3)CC2)cc1 (centres undefined) 6.72%, C/C(=N\NC(=O)c1ccc(C)cc1)C1C(=O)c2ccccc2C1=O 14.8%, C/C(=N\OCC(=O)Nc1ccc(Br)cc1)c1cccs1 -0.72%, CCOc1ccc(S(=O)(=O)N2CCCCC2)cc1NC(=O)CN1CCCC1c1cccs1 (centres undefined) -0.88%, CCCCNC(=O)N(O)C1N(/N=C/c2ccccc2O)C(=S)SC1(C)C (centres undefined) 12%, NS(=O)(=O)c1cccc(NC(=O)COC(=O)/C=C/c2ccco2)c1 26.1%, Cc1cc(C)cc(NC(=O)CCN2C(=O)c3ccccc3C2=O)c1 -14%, O=C(NC(=O)c1ccccc1N1CCCCC1)Nc1ccc(Br)cc1 -2.91%, COc1ccc(C(CC(=O)N2CCN(c3ccccc3)CC2)c2c(O)cc(OC)cc2OC)cc1 (centres undefined) 1.97%, Cc1cnc(C)c(N2CCN(C(=O)C3CCC(=O)N(CCc4cccc(F)c4)C3)CC2)n1 (centres undefined) 6.98%, CCN(CC)CCCNC(=O)c1ccc2c(=O)n(Cc3ccc4c(c3)OCO4)c(=S)[nH]c2c1 4.33%, COc1cc2c(cc1O)C(SC)=NC(C)(C)C2 4.6%, CC(OC(=O)c1c(F)cccc1F)C(=O)NCCC1=CCCCC1 (centres undefined) 8.3%, CC1CCCCC1NC(=O)CCS(=O)(=O)c1ccc2c(c1)NC(=O)CO2 (centres undefined) 26.2%, O=C(OCC(=O)c1cccs1)c1ccc([N+](=O)[O-])o1 -2.46%, CCc1cccc(C)c1NC(=O)COC(=O)Cc1ccsc1 7.53%, O=c1ccc2cc(S(=O)(=O)Nc3ccccc3F)ccc2o1 0.74%, O=C(COC(=O)/C(=C/c1cccs1)c1cccs1)NCc1ccccc1Cl 9.84%, O=C(COC(=O)c1cccc(Cl)c1)Nc1ccc2[nH]c(=O)[nH]c2c1 -4.35%, O=C(COC(=O)/C=C/c1cccc(Cl)c1)NCCc1ccccc1 20.5%, Cc1nc(N)nc(Cl)c1CCC1OCCO1 -3.02%, O=C(NCc1ccccc1Cl)c1csc2c1CCCCC2 3.83%, COc1ccc(S(=O)(=O)N2CCOCC2)cc1NC(=O)COc1ccccc1 6.32%, CCOC(=O)c1c(-c2ccccc2)oc2cc(Br)c(O)c(C=O)c12 6.96%, CC(=O)Nc1ccc(NC(=O)C(C)OC(=O)c2ccccc2C(=O)c2ccc(Cl)c([N+](=O)[O-])c2)cc1 (centres undefined) -5.1%, COc1ccc(C(=O)NCC2CCCCC2)cc1S(=O)(=O)N1CCCC1 3.82%, Clc1c(OCCCn2ccnc2)ccc2ccccc12 0.49%, Cc1cc(=O)oc2c(C)c(OC(C)C(=O)NC3CCN(Cc4ccccc4)CC3)ccc12 (centres undefined) 1.42%, CS(=O)(=O)c1ccc(C(=O)OCC(=O)NNC(=O)COc2ccc(Cl)cc2)cc1 1.43%, CC(=O)Oc1ccc2c(=O)oc(-c3ccc([N+](=O)[O-])cc3)nc2c1 29.4%, O=C(COC(=O)c1ccc[nH]c1=O)Nc1ccc2c(c1)OC(F)(F)O2 -3.01%, Cc1cccc(/C(N)=N/OC(=O)c2ccccc2Cl)c1 -5.1%, CC1CCCCC1NC(=O)CO/N=C/c1ccc(OC(F)F)cc1 (centres undefined) 5.23%, Cc1cc(=O)oc2c3c(cc(OCC(=O)NCc4ccccn4)c12)OC(C)(C)CC3 14.1%, COC(=O)c1sc(-c2ccc(C(C)(C)C)cc2)cc1NC(=O)/C=C/C(=O)O -3.2%, O=C(OC1CCOC1=O)c1cccc(S(=O)(=O)Nc2ccc(F)cc2)c1 (centres undefined) 9.72%, CCN1CCN(c2ccc(S(=O)(=O)N3CCCCC3)cc2NC(=O)Cc2c(Cl)cccc2Cl)CC1 12.9%, O=C(COC(=O)c1cc[n+]([O-])cc1)Nc1ccc(Cl)c(C(F)(F)F)c1 -4.1%, O=C(Nc1cccc(S(=O)(=O)NC2=NCCC2)c1)c1ccc(F)cc1F -3.56%, O/N=C(\C[n+]1ccccc1)c1ccc(Br)cc1 -4.24%, COc1cc(C(c2c(NC(=O)c3ccco3)sc(C)c2C)N2CCOCC2)cc(OC)c1OC (centres undefined) 2.1%, C=CCc1c(C)nc2cc(-c3ccccc3)[nH]n2c1=O 0.26%, O=C(COC(=O)CCOc1ccccc1)Nc1cc(S(=O)(=O)N2CCCCC2)ccc1Cl -0.76%, COc1cccc(NC(=O)CN(C)C(=O)/C=C/c2cn(-c3ccccc3)nc2-c2cccs2)c1 -54.5%, CCOc1ncccc1C(=O)N(C)CC(=O)Nc1ccc(F)cc1 -4.72%, CCC(C)[C@H](NC(=O)N1CCn2c1nc1ccccc12)C(=O)NCc1ccc(OC)cc1 (some centres undefined) 5.18%, CCCCN(C(=O)/C=C/c1ccco1)c1c(N)n(CC(C)C)c(=O)[nH]c1=O -7.37%, CN(C)c1ccc2c(=O)[nH][nH]c(=O)c2c1 0.81%, Cc1cc(OCC(=O)NCC(O)c2ccccc2)c2c(C)c(C)c(=O)oc2c1 (centres undefined) 0.4%

inhibition, active:
CS(=O)(=O)c1ccc(Cl)c(NC(=O)COC(=O)c2cccc(S(=O)(=O)N3CCCC3)c2)c1 32.3%, C/C(Cn1nnc2ccccc21)=N\OC(=O)c1cc(F)c(F)cc1Cl 75.7%, COc1ccc(NC(=O)COC(=O)c2ccc(NS(=O)(=O)/C=C/c3ccccc3)cc2)cc1 75.8%, O=C(/C=C/c1cccs1)c1cc(Cl)ccc1OC(=O)N1CCOCC1 72.8%, O=C1C(Cl)=C(Oc2ccccc2)C(=O)c2ccccc21 43.1%, Cc1cc(C(=O)NNC(=O)c2ccccc2O)c(C)o1 31.3%, COc1ccc(NS(=O)(=O)c2ccc(O)c(C(=O)OCC(=O)NC3CCCCC3)c2)cc1 41%, Cc1cnc(NC(=O)CSc2c(Cl)cccc2Cl)s1 38.4%, O=C(COC(=O)c1ccccc1SCC(=O)NC1CCCCC1)NC1CCCCC1 59.5%, CCc1ccc(C(=O)OCC(=O)Nc2cccc(S(=O)(=O)NC3=NCCCCC3)c2)cc1 52.3%, O=[N+]([O-])c1ccc(C=Nc2ccc(Cl)cc2Cl)s1 63.8%, COCCNC(=O)/C(C#N)=C/c1cccc(OCc2ccccc2)c1 30.2%, COc1ccc(S(=O)(=O)N2CCOCC2)cc1NC(=O)CC1CC2CCC1C2 (centres undefined) 70.4%, COc1ccc(C(=O)OCC(=O)NCC2CCCCC2)cc1S(=O)(=O)N1CCCc2ccccc21 74.5%, O=C(COC(=O)c1n[nH]c2ccccc12)Nc1ccccc1Br 47.3%, O=C(COC(=O)c1ccc2ncsc2c1)Nc1ccc(Cl)cc1 81.4%, Oc1c(Cl)cc(Cl)c(Cl)c1Cc1c(O)c(Cl)cc(Cl)c1Cl 49.4%
